Reference: PubChem BioAssay (NCI)
This is part of a sample that, as a whole, favours compounds with a hit. Of some 79,000 tested, about 15% had one in any assay. Active and inactive are the calls of the source. Rule as the data show it: active = growth inhibition above about 70%; inactive = the rest.

Tests used:
[1] = NCI Yeast Anticancer Drug Screen. Data for the rad52 strain (AID 147);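 also: 0% = growth of vehicle-treated control cultures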; conditions: S. cerevisiae rad52 mutant growth inhibition, active compounds read high
Method in brief: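 Growth of repair-deficient yeast cells was compared between compound-treated and vehicle-treated cultures to give percent inhibition.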

[2] = NCI Yeast Anticancer Drug Screen. Data for the wt1 strain (AID 149);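 also: 0% = growth of vehicle-treated wt1 cultures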; conditions: S. cerevisiae wt1 strain (SPY 50644) growth inhibition, active compounds read high
Method in brief: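 Yeast wt1 strain exposed to compounds; growth inhibition measured relative to vehicle-treated controls.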

[3] = NCI Yeast Anticancer Drug Screen. Data for the rad50EPP+ strain (AID 151);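 also: 0% = growth of vehicle-treated control cultures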; conditions: S. cerevisiae rad50 mutant strain, active compounds read high
Method in brief: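 Measured: growth inhibition of rad50EPP+ yeast. Reference: vehicle-treated controls. Screen uses strains with defined genetic alterations in DNA damage repair or cell cycle control.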

[4] = NCI Yeast Anticancer Drug Screen. Data for the rad50 strain (AID 155);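 also: 0% = growth of vehicle-only cultures of the same strain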; conditions: S. cerevisiae rad50 strain growth inhibition, active compounds read high
Method in brief: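 Yeast carrying a defined DNA repair defect were exposed to test compounds, and growth was compared with vehicle-treated controls to give percent inhibition.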

[5] = NCI Yeast Anticancer Drug Screen. Data for the mec2-1 strain (AID 157); conditions: S. cerevisiae mec2-1 strain, active compounds read high
Method in brief: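 Compounds were applied to mec2-1 yeast cells. Their growth was then compared with that of vehicle-treated cultures to give growth inhibition.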

[6] = NCI Yeast Anticancer Drug Screen. Data for the rad14 strain (AID 159);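 also: 0% = growth of vehicle-treated control cultures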; conditions: S. cerevisiae rad14 strain growth inhibition, active compounds read high
Method in brief: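 Yeast cells carrying a defined DNA-repair defect were exposed to compounds, and growth inhibition was calculated relative to vehicle-treated control cultures.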

[7] = NCI Yeast Anticancer Drug Screen. Data for the sgs1 mgt1 strain (AID 161);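 also: 0% = growth of cultures given vehicle only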; conditions: S. cerevisiae sgs1 mgt1 strain, active compounds read high
Method in brief: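 Yeast cells carrying a defined DNA-repair defect were exposed to test compounds. Growth inhibition was measured relative to vehicle-treated controls.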

[8] = NCI Yeast Anticancer Drug Screen. Data for the CLN2oe strain (AID 163);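 also: 0% = growth of vehicle-only control cultures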; conditions: S. cerevisiae CLN2oe strain, active compounds read high
Method in brief: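 Cells of an engineered yeast line with disturbed cell-cycle regulation are treated with compound. Inhibition of growth is then calculated relative to the vehicle-treated reference.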

[9] = NCI Yeast Anticancer Drug Screen. Data for the cln2 rad14 strain (AID 165);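 also: 0% = growth equal to vehicle treated cultures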; conditions: S. cerevisiae cln2 rad14 strain, active compounds read high
Method in brief: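 Strain: cln2 rad14 yeast, altered in cell cycle control and DNA damage repair. Read-out: growth inhibition vs vehicle.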

[10] = NCI Yeast Anticancer Drug Screen. Data for the bub3 strain (AID 167); conditions: S. cerevisiae bub3 mutant strain, active compounds read high
Method in brief: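 Compounds were applied to a genetically altered yeast strain carrying a cell-cycle control defect. Growth inhibition was scored against vehicle-treated controls.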

[11] = NCI Yeast Anticancer Drug Screen. Data for the wt2 strain (AID 169);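 also: 0% = growth of vehicle-treated yeast cultures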; conditions: S. cerevisiae wt2 strain growth inhibition, active compounds read high
Method in brief: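 Growth of compound-treated yeast is measured and expressed as inhibition relative to vehicle-only controls.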

[12] = NCI Yeast Anticancer Drug Screen. Data for the mlh1 strain (AID 171);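 also: 0% = growth of vehicle-treated control cultures of the same strain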; conditions: S. cerevisiae mlh1 strain growth inhibition, active compounds read high
Method in brief: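 Test agents were incubated with yeast bearing a defined DNA damage repair or cell cycle control alteration; values are growth inhibition normalised to vehicle-treated cultures.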

[13] = NCI Yeast Anticancer Drug Screen. Data for the sgs1 strain (AID 173);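 also: 0% = growth of vehicle-only control cultures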; conditions: S. cerevisiae sgs1 mutant, active compounds read high
Method in brief: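 Strain with an altered DNA repair or cell cycle pathway exposed to compound. Growth then measured. Value = inhibition versus vehicle control.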

[14] = NCI Yeast Anticancer Drug Screen. Data for the mlh1 rad18 strain (AID 175); conditions: S. cerevisiae mlh1 rad18 strain growth inhibition, active compounds read high
Method in brief: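 A repair-deficient yeast strain is exposed to test compound, and growth is scored relative to vehicle-treated controls.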

[15] = NCI Yeast Anticancer Drug Screen. Data for the rad18 strain (AID 177); conditions: S. cerevisiae rad18 mutant growth inhibition, active compounds read high
Method in brief: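 DNA-repair-defective yeast; compound treatment; growth inhibition scored against vehicle.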

[16] = NCI Yeast Anticancer Drug Screen. Data for the mgt1 strain (AID 153); conditions: S. cerevisiae mgt1 mutant growth inhibition, active compounds read high
Method in brief: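 Compounds were applied to mgt1 mutant yeast, and growth was then compared against vehicle-treated control cultures to give percent inhibition.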

[17] = at 5.0 µM (retest, dose inferred, filed as 0.5)
[18] = at 50.0 µM (retest, dose inferred, filed as 5.0)

Measured: growth inhibition

O=c1c2ccccc2nc(-c2ccccc2)n1O
inactive: [1]; at 1.2 µM 16% | [1]; at 3.7 µM 19% | [1]; at 11.0 µM 62% | [2]; at 1.2 µM 12% | [2]; at 3.7 µM 15% | [2]; at 11.0 µM 63% | [3]; at 1.2 µM 3% | [3]; at 3.7 µM 3% | [3]; at 11.0 µM 16% | [4]; at 1.2 µM 36% | [4]; at 3.7 µM 39% | [4]; [17] 45% | [5]; at 1.2 µM 18% | [5]; at 3.7 µM 16% | [5]; [17] 14% | [5]; at 11.0 µM 55% | [6]; at 1.2 µM 51% | [6]; at 3.7 µM 59% | [7]; [17] 66% | [8]; at 1.2 µM 1% | [8]; at 3.7 µM 9% | [8]; at 11.0 µM 29% | [9]; [17] -11% | [10]; at 1.2 µM 12% | [10]; at 3.7 µM 18% | [10]; [17] 43% | [11]; at 1.2 µM 24% | [11]; at 3.7 µM 55% | [12]; at 1.2 µM 50% | [12]; at 3.7 µM 48% | [13]; at 1.2 µM 32% | [13]; at 3.7 µM 48% | [14]; [17] 55% | [15]; at 1.2 µM 39% | [15]; at 3.7 µM 35%
active: [1]; at 33.0 µM 95% | [1]; at 100.0 µM 97% | [2]; at 33.0 µM 97% | [2]; at 100.0 µM 97% | [3]; at 33.0 µM 82% | [3]; at 100.0 µM 87% | [4]; at 11.0 µM 89% | [4]; at 33.0 µM 97% | [4]; [18] 99% | [4]; at 50.0 µM 99% | [4]; at 100.0 µM 98% | [5]; at 33.0 µM 96% | [5]; [18] 99% | [5]; at 50.0 µM 98.2% | [5]; at 100.0 µM 97% | [6]; at 11.0 µM 97% | [6]; at 33.0 µM 99% | [6]; at 100.0 µM 98% | [7]; [18] 99% | [7]; at 50.0 µM 98.8% | [8]; at 33.0 µM 86% | [8]; at 100.0 µM 88% | [9]; [18] 96% | [9]; at 50.0 µM 97% | [10]; at 11.0 µM 78% | [10]; at 33.0 µM 95% | [10]; [18] 99% | [10]; at 50.0 µM 97.9% | [10]; at 100.0 µM 95% | [11]; at 11.0 µM 96% | [11]; at 33.0 µM 98% | [11]; at 100.0 µM 98% | [12]; at 11.0 µM 95% | [12]; at 33.0 µM 98% | [12]; at 100.0 µM 98% | [13]; at 11.0 µM 93% | [13]; at 33.0 µM 97% | [13]; at 100.0 µM 97% | [14]; [18] 99% | [14]; at 50.0 µM 98.5% | [15]; at 11.0 µM 89% | [15]; at 33.0 µM 97% | [15]; at 100.0 µM 97%

Cc1c(C(C)C)cc(OCCO)cc1C(C)C
inactive: [1]; at 1.2 µM -3% | [1]; at 3.7 µM -1% | [1]; at 11.0 µM -4% | [1]; at 33.0 µM 4% | [2]; at 1.2 µM -2% | [2]; at 3.7 µM -3% | [2]; at 11.0 µM -3% | [2]; at 33.0 µM -7% | [2]; at 100.0 µM -7% | [3]; at 1.2 µM -1% | [3]; at 3.7 µM -2% | [3]; at 11.0 µM 0% | [3]; at 33.0 µM 6% | [3]; at 100.0 µM 16% | [4]; at 1.2 µM -3% | [4]; at 3.7 µM 2% | [4]; [17] -8% | [4]; at 11.0 µM 2% | [4]; at 33.0 µM 5% | [4]; [18] -20% | [4]; at 50.0 µM 68.7% | [5]; at 1.2 µM -4% | [5]; at 3.7 µM -7% | [5]; [17] -18% | [5]; at 11.0 µM -8% | [5]; at 33.0 µM -10% | [5]; [18] -11% | [5]; at 50.0 µM -29.8% | [5]; at 100.0 µM 15% | [6]; at 1.2 µM -3% | [6]; at 3.7 µM -7% | [6]; at 11.0 µM -2% | [6]; at 33.0 µM -4% | [6]; at 100.0 µM 36% | [7]; [17] 0% | [7]; [18] 10% | [7]; at 50.0 µM 0.35% | [8]; at 1.2 µM -3% | [8]; at 3.7 µM -3% | [8]; at 11.0 µM -4% | [8]; at 33.0 µM 0% | [9]; [17] 40% | [9]; [18] 1% | [10]; at 1.2 µM -3% | [10]; at 3.7 µM -8% | [10]; [17] -16% | [10]; at 11.0 µM -4% | [10]; at 33.0 µM -5% | [10]; [18] -6% | [10]; at 50.0 µM -16.6% | [10]; at 100.0 µM 22% | [11]; at 1.2 µM -4% | [11]; at 3.7 µM -4% | [11]; at 11.0 µM -6% | [11]; at 33.0 µM -10% | [11]; at 100.0 µM 33% | [12]; at 1.2 µM -9% | [12]; at 3.7 µM -4% | [12]; at 11.0 µM -14% | [12]; at 33.0 µM -11% | [12]; at 100.0 µM 26% | [13]; at 1.2 µM -1% | [13]; at 3.7 µM -3% | [13]; at 11.0 µM -1% | [13]; at 33.0 µM -3% | [13]; at 100.0 µM 45% | [14]; [17] -3% | [14]; [18] -18% | [15]; at 1.2 µM -4% | [15]; at 3.7 µM -7% | [15]; at 11.0 µM -5% | [15]; at 33.0 µM -8% | [15]; at 100.0 µM 65%
active: [1]; at 100.0 µM 77% | [4]; at 100.0 µM 73% | [8]; at 100.0 µM 73% | [9]; at 50.0 µM 86.2% | [14]; at 50.0 µM 83%

CCCCCCCCCCCC1=NCCO1
inactive: [1]; at 1.2 µM 3% | [1]; at 3.7 µM 3% | [1]; at 11.0 µM -1% | [1]; at 33.0 µM 18% | [2]; at 1.2 µM 1% | [2]; at 3.7 µM -1% | [2]; at 11.0 µM 2% | [2]; at 33.0 µM 15% | [3]; at 1.2 µM 4% | [3]; at 3.7 µM 5% | [3]; at 11.0 µM 16% | [3]; at 33.0 µM 27% | [3]; at 100.0 µM 53% | [16]; at 1.2 µM -5% | [16]; at 3.7 µM 3% | [16]; at 11.0 µM 0% | [16]; at 33.0 µM 27% | [4]; at 1.2 µM 9% | [4]; at 3.7 µM 18% | [4]; [17] -11% | [4]; at 11.0 µM 14% | [4]; at 33.0 µM 29% | [4]; [18] 8% | [4]; at 50.0 µM 25.1% | [5]; at 1.2 µM -6% | [5]; at 3.7 µM -4%
active: [1]; at 100.0 µM 98% | [2]; at 100.0 µM 98% | [16]; at 100.0 µM 99% | [4]; at 100.0 µM 99%
